# According to PubChem BioAssay (Tox21):
# Inconclusive results are not listed. Where a call stands in place of a potency, no number is given. Active and inactive are the calls of the source. Calls come from the whole dose curve; as a rule, active = well fitted cell-killing curve with a large enough effect in the repeat runs; inconclusive = weak or mixed curves, or effect the other way; inactive = flat fitted curve, though single readings scatter.
# Assays:
# [1] = cAMP Responsive Elements (CRE) small molecule antagonists, cell-based qHTS assay: qHTS cell viability counter screen (AID 2060913); note: nearly all actives have a fitted effect of over 40% in size; note: potency is the fitted concentration of half-maximal effect
# In short: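 HEK293T CRE-bla, 2,000 cells/well, 18 h preincubation; cpd in DMSO + NKH477 0.25 uM final, 3 h 37 C/5% CO2; LiveBLAzer 2 h RT, then CellTiter-Glo 30 min RT, luminescence.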
# [2] = cAMP Responsive Elements (CRE) small molecule agonists, cell-based qHTS assay: qHTS cell viability counter screen (AID 2060914); note: nearly all actives have a fitted effect of over 50% in size
# In short: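 Luminescence read-out (CellTiter-Glo, 30 min RT) of ATP-based viability in CRE-bla HEK 293T cells, run in the same wells as the β-lactamase reporter assay after 3 h compound treatment at 37 °C.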
Compound,Potency [1],Potency [2],"viability change, negative = cytotoxic [1]","activity change, negative = cytotoxicity [2]"
CCCCCC(=O)OCC,inactive,inactive,,
CC1(C)[C@@H](O[C@H]2O[C@H](C(=O)O)[C@@H](O)[C@H](O)[C@H]2O[C@@H]2O[C@H](C(=O)O)[C@@H](O)[C@H](O)[C@H]2O)CC[C@]2(C)[C@H]3C(=O)C=C4[C@@H]5C[C@@](C)(C(=O)O)CC[C@]5(C)CC[C@@]4(C)[C@]3(C)CC[C@@H]12,inactive,inactive,,
CCc1cccc(O)c1,inactive,inactive,,
COc1cc2nc(N3CCN(C(=O)c4ccco4)CC3)nc(N)c2cc1OC,,,3.29% [at 18.9 µM] (inactive),4.06% [at 18.9 µM] (inactive)
CCC(=O)/C=C/c1ccc(OC)cc1,inactive,inactive,,
CCCCCCCCCCCC[N+](C)(C)CCCCCCCCCCCC,40.3 µM (active),inactive,,
NNc1nc(-c2ccccc2)cs1,inactive,inactive,,
c1ccc2c(c1)ccc1ncccc12,inactive,inactive,,
Nc1ncnc2c1ncn2Cc1c(F)cccc1Cl,inactive,inactive,,
COC(=O)CCCCC(CCSS/C(CCO)=C(\C)N(C=O)Cc1cnc(C)nc1N)SC(C)=O (stereo not given),inactive,inactive,,
C=C(c1ccc(C(=O)O)cc1)c1cc2c(cc1C)C(C)(C)CCC2(C)C,inactive,inactive,,
OC(CCN1CCCC1)(c1ccccc1)C1CCCCC1 (stereo not given),inactive,inactive,,
CCCC(=O)OC(=O)CCC,inactive,inactive,,
CCCCCCCCCCCCCCCC(=O)OC/C=C(C)/C=C/C=C(C)/C=C/C1=C(C)CCCC1(C)C,inactive,inactive,,
COC(CC(C)CCCC(C)(C)O)OC (stereo not given),inactive,inactive,,
